Measured values: PubChem BioAssay (EPA / NIEHS)
Inconclusive results are not listed. The source made the active and inactive calls. The calls were made as follows: active = hit-call score of the fitted dose curve at least 0.9, where 1 is the maximum; inconclusive = response in the unintended direction; inactive = score below 0.9.

The compounds below were run against Androgen receptor (Homo sapiens) (UniProt P10275) (assay: ATG_AR_TRANS: Attagene TRANS-FACTORIAL HepG2 Assay for human Androgen Receptor (AR) (AID 2282973)). Conditions: HepG2 Attagene TRANS-FACTORIAL AR reporter transcription.
Experimental: ATG_TRANS is a cell-based, multiplexed-readout assay that uses HepG2, a human liver cell line, with measurements taken at 24 hours after chemical dosing in a 24-well plate.ATG_AR_TRANS is one of 30 assay component(s) measured or calculated from the ATG_TRANS assay. It is designed to make measurements of mRNA induction, a form of inducible reporter, as detected with fluorescence intensity signals by Reverse transcription polymerase chain reaction (RT-PCR) and Capillary electrophoresis technology.Data from the assay component ATG_AR_TRANS was analyzed into 1 assay endpoint. This assay endpoint, ATG_AR_TRANS, was analyzed in the positive analysis fitting direction relative to DMSO as the negative control and baseline of activity. Using a type of inducible reporter, measures of mRNA for gain-of-signal activity can be used to understand the reporter gene at the transcription factor-level as they relate to the gene AR. Furthermore, this assay endpoint can be referred to as a primary readout, because this assay has produced multiple assay endpoints where this one serves a reporter gene function. To generalize the intended target to other relatable targets, this assay endpoint is annotated to the nuclear receptor intended target family, where the subfamily is steroidal.
Human liver HepG2 cells are transiently transfected with multiple reporter transcription units (MRTUs) in 6-well plates using FuGene 6 reagent (Roche; 3 ml FuGene/1 mg DNA). The MRTU constructs are regulated by a cis-regulating element (promoter). […] A major difference between the CIS and TRANS system is that in CIS activities of endogenous TFs are measured, whereas the TRANS assay evaluates changes in activities of exogenous, chimeric NR-Gal4 proteins. […] At the end of 24 hour incubation, total RNA was isolated using TriZol reagent (Invitrogen). The isolated RNA is then reverse-transcribed using oligo(dT) primer and Mo-MLV reverse transcriptase (Invitrogen) with DNAse I (Ambion) treatment for 30 min. The one-tenth of the produced cDNA was amplified by PCR using Taq DNA polymerase (Invitrogen) and two reporter sequence-specific primers. The PCR products were fluorescently labeled by primer extension with 6-arboxyfluorescein (6-FAM) 5'-labeled reporter sequence-specific primer (2 min at 95 C, 20 s at 68 C and 10 min at 72 C) and these products were digested with 5U of HpaI (New England Biolabs) for 2h at 37 C. The fragments were purified using Qiaquick PCR columns (Qiagen), analyzed on an ABI 3130xL genetic analyzer (Applied Biosystems) with peak positions identified by using a set of X-rhodamine (ROX)-labeled MapMarker1000 molecular weight standards (BioVentures). The raw capillary electrophoresis data was processed using Attagraph software (Attagene).

Sequence of Androgen receptor (Homo sapiens) (P10275 whole entry, looked up): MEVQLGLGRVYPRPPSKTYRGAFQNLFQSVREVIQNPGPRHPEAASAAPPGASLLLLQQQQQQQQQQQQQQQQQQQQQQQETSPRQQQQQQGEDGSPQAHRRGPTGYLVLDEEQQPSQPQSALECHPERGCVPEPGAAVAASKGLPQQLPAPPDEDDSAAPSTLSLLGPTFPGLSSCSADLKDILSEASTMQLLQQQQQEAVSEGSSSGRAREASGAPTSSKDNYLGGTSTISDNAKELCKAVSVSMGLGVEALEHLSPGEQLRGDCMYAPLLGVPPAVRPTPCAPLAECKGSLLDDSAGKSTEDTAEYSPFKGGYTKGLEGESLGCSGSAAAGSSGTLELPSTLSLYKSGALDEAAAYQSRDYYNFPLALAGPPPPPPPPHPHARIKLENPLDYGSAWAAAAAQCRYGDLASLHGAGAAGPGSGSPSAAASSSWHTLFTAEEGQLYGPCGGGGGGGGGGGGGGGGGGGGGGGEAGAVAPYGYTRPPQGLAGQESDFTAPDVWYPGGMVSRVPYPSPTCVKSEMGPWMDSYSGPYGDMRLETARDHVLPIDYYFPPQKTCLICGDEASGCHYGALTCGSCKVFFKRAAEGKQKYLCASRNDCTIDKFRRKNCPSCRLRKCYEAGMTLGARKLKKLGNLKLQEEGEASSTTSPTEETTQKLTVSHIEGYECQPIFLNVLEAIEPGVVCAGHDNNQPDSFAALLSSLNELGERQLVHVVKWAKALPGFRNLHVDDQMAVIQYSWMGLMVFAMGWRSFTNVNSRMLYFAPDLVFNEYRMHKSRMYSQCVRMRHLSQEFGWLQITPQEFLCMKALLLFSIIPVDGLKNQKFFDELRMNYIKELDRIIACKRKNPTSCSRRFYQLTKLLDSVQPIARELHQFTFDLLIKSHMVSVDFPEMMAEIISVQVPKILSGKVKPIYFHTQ

SMILES	outcome
CCCCC(CC)COC(=O)c1ccc(C(=O)OCC(CC)CCCC)c(C(=O)OCC(CC)CCCC)c1 (configuration not stated)	inactive
CO[C@@H]1[C@H](OC(=O)NC(=O)CCl)CC[C@]2(CO2)[C@H]1[C@@]1(C)O[C@@H]1CC=C(C)C	inactive
CC(C)(OOC(C)(C)c1ccccc1)c1ccccc1	inactive
Nc1ccc(Cl)cc1N	inactive
CCNS(=O)(=O)C(F)(F)C(F)(F)C(F)(F)C(F)(F)C(F)(F)C(F)(F)C(F)(F)C(F)(F)F	inactive
CC(C)(O)c1cnn2c(-c3ccc(F)c(-c4c(F)cccc4C#N)c3)cnc2n1	inactive
Cc1cc(N=Nc2ccccc2C)ccc1N	inactive
O=[N+]([O-])C(Br)(CO)CO	inactive
O=C1CCCO1	inactive
O=C(Nc1ccccc1)c1ccccc1I	inactive
CNC(=O)Oc1cccc2c1OC(C)(C)C2	inactive
CC(C)N(Cc1ccccc1)C(=O)C(C)(C)C	inactive
